Reference: PubChem BioAssay (Tox21)
Results filed as inconclusive are left out. Entries that show only a call come without a potency. Unmarked numbers belong to inactive results. Active and inactive are the calls of the source. Unless noted, the call rests on the fitted dose curve; in most records, active means well fitted curve in the direction sought with a large enough effect in the repeat runs; inconclusive means weak or mixed curves; inactive means no such curve, though single readings can be large; an effect the other way counts as inactive or inconclusive. Positions of bridges follow the written chain, without caps; N, C: chain ends. Non-standard residues stand in square brackets, D forms with d. Residues, ends and D or L forms follow the SMILES beside them. Orn = NCCC[C@H](N)C(=O)O; Mpa = O=C(O)CCS

Assays:
[1] = qHTS assay to identify small molecule antagonists of the thyroid receptor (TR) signaling pathway - cell viability counter screen (AID 743064); further: nearly all actives have a fitted effect of over 50% in size
Outline: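 Fluorescence from CellTiter-Fluor, added after 23.5 h exposure at 37 °C, reported viability of GH3.TRE-Luc cells co-treated with compound and 1 nM T3. Measured in the same wells as the luciferase TR readout.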

[2] = qHTS assay to identify small molecule antagonists of the thyroid receptor (TR) signaling pathway (AID 743065); further: nearly all actives have a fitted effect of over 55% in size
Outline: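 GH3.TRE-Luc rat pituitary cells (two TREs driving luciferase) were dosed with compound, then stimulated with 1 nM T3 (final) for 23.5 h at 37 C. ONE-Glo luminescence was the read-out, with CellTiter-Fluor fluorescence as the cytotoxicity counter-screen.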

[3] = test system: thyroid hormone receptor (rat, GH3 cells); assay: qHTS assay to identify small molecule agonists of the thyroid receptor (TR) signaling pathway (AID 743066; calls by dose curve)
[4] = molecular target: Estrogen receptor (Homo sapiens) (UniProt P03372); assay: qHTS assay to identify small molecule antagonists of the estrogen receptor alpha (ER-alpha) signaling pathway (AID 743069; active means well fitted curve in the direction sought with a large enough effect in the signal ratio in the repeat runs, not every such curve was filed as active; the % refers to the signal ratio)
Sequence of Estrogen receptor (Homo sapiens) (P03372 whole entry, looked up): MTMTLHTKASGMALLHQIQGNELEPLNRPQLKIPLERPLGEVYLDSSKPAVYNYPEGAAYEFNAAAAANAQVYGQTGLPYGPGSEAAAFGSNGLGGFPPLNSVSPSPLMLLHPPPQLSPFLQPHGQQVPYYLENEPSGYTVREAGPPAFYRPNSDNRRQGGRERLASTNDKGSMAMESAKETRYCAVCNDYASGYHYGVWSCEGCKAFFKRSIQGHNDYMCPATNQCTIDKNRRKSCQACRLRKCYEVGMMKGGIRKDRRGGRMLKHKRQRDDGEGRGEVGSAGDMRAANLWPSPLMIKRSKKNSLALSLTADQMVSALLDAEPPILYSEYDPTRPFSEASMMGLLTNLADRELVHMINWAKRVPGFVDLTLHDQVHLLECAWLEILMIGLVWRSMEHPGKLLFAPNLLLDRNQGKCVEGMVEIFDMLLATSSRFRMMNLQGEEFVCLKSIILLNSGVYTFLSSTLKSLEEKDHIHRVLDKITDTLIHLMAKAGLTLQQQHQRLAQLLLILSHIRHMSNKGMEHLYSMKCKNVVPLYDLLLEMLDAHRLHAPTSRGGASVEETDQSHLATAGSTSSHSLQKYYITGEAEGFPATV
Outline: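 Reporter cells (ER-alpha-bla, HEK293 background) are conditioned overnight in stripped-serum medium (2% charcoal-stripped FBS). Compound and 17beta-estradiol exposure runs 18 hr at 37C, 5% CO2.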

[5] = qHTS assay to identify small molecule antagonists of the estrogen receptor alpha (ER-alpha) signaling pathway - cell viability counter screen (AID 743074; calls by dose curve;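 further: HEK293 cells carrying ER-alpha-UAS-bla reporter stimulated with 17beta-estradiol; nearly all actives have a fitted effect of over 45% in size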)
[6] = molecular target: Estrogen receptor (Homo sapiens) (UniProt P03372); assay: qHTS assay to identify small molecule agonists of the estrogen receptor alpha (ER-alpha) signaling pathway (AID 743075; calls by dose curve;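 further: HEK293 GripTite cells with ER-alpha and UAS-driven beta-lactamase reporter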)
[7] = molecular target: Estrogen receptor (Homo sapiens) (UniProt P03372); assay: qHTS assay to identify small molecule agonists of the estrogen receptor alpha (ER-alpha) signaling pathway using the BG1 cell line (AID 743079); conditions: BG1Luc4E2 cells, ERE-luciferase agonist, 22 h; activation: at 70.3 µM (top of the series); further: nearly all actives have a fitted effect of over 20% in size; further: potency means the concentration at half of the fitted maximal effect
[8] = qHTS assay to identify small molecule antagonists of the estrogen receptor alpha (ER-alpha) signaling pathway using the BG1 cell line - cell viability counter screen (AID 743081);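 further: compound given together with 17beta-estradiol as the ER stimulus; nearly all actives have a fitted effect of over 45% in size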
Aromatase (Homo sapiens) = Aromatase (Homo sapiens) (UniProt P11511); assay: qHTS assay to identify aromatase inhibitors (AID 743083); further: nearly all actives have a fitted effect of over 55% in size; further: potency means the concentration at half of the fitted maximal effect
Sequence of Aromatase (Homo sapiens) (P11511 whole entry, looked up): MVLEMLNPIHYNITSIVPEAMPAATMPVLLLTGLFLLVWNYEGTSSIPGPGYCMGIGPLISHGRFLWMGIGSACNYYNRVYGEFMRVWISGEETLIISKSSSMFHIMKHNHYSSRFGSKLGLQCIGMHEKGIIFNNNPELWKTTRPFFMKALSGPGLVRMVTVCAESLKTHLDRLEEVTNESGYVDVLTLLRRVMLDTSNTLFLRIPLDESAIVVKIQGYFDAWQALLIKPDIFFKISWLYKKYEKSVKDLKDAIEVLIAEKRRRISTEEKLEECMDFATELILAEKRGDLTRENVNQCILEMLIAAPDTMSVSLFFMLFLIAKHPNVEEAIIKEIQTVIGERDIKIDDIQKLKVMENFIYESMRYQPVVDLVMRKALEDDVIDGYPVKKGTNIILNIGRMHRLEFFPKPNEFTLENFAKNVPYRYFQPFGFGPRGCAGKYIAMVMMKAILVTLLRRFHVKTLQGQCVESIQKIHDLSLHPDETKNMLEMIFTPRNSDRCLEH

[9] = qHTS assay to identify aromatase inhibitors - cell viability counter screen (AID 743084);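 further: cells stimulated with testosterone during compound exposure; nearly all actives have a fitted effect of over 55% in size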
[10] = molecular target: Aryl hydrocarbon receptor (Homo sapiens) (UniProt P35869); assay: qHTS assay to identify small molecule that activate the aryl hydrocarbon receptor (AhR) signaling pathway (AID 743085); further: nearly all actives have a fitted effect of over 15% in size; further: potency means the concentration at half of the fitted maximal effect;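 on activation: HG2L7.5c1 human HepG2 liver cells with stably integrated DRE-driven firefly reporter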
Sequence of Aryl hydrocarbon receptor (Homo sapiens) (P35869 whole entry, looked up): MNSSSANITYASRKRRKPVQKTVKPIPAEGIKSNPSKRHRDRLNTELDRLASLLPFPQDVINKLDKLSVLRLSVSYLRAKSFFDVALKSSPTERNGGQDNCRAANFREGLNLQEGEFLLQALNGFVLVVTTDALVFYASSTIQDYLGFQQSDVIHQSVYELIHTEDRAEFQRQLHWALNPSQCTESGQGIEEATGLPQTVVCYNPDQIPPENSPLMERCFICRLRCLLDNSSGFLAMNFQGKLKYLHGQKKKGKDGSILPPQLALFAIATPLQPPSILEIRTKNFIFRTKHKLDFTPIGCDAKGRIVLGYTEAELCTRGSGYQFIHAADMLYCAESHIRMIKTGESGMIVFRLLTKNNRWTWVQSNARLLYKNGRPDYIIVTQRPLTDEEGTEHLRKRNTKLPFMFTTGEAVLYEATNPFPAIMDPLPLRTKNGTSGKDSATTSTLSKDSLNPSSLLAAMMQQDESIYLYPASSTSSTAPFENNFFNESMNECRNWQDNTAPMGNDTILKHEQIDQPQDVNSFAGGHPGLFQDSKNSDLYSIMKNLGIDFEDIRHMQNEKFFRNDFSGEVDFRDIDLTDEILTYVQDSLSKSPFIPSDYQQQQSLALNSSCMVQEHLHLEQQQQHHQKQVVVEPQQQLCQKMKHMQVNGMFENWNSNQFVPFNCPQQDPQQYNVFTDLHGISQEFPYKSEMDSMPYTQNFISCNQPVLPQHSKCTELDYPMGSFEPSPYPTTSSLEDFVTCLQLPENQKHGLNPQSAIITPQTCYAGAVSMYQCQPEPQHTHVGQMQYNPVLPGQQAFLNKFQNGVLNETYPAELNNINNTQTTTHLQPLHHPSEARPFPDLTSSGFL
Outline: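 Cell line HG2L7.5c1 (human hepatoma, 20× DRE-luc). Plated, 5 h 37C, compound/DMSO added, 24 h 37C. CellTiter-Fluor 30 min 37C → fluorescence; then ONE-Glo 30 min RT → luminescence.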

[11] = qHTS assay to identify small molecule that activate the aryl hydrocarbon receptor (AhR) signaling pathway - cell viability counter screen (AID 743086);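 further: HepG2 liver cells carrying the AhR DRE luciferase reporter; nearly all actives have a fitted effect of over 45% in size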
Outline: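 HepG2-AhR-luc (HG2L7.5c1) cells, 4000/well, treated 24 h at 37 C with compound; viability measured as CellTiter-Fluor fluorescence after 30 min in the same wells as the luciferase read.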

[12] = molecular target: Peroxisome proliferator-activated receptor gamma (Homo sapiens) (UniProt P37231); assay: qHTS assay to identify small molecule agonists of the peroxisome proliferator-activated receptor gamma (PPARg) signaling pathway (AID 743094; active means well fitted activation curve with a large enough effect in the signal ratio in the repeat runs, not every such curve was filed as active; the % refers to the signal ratio)
Sequence of Peroxisome proliferator-activated receptor gamma (Homo sapiens) (P37231 whole entry, looked up): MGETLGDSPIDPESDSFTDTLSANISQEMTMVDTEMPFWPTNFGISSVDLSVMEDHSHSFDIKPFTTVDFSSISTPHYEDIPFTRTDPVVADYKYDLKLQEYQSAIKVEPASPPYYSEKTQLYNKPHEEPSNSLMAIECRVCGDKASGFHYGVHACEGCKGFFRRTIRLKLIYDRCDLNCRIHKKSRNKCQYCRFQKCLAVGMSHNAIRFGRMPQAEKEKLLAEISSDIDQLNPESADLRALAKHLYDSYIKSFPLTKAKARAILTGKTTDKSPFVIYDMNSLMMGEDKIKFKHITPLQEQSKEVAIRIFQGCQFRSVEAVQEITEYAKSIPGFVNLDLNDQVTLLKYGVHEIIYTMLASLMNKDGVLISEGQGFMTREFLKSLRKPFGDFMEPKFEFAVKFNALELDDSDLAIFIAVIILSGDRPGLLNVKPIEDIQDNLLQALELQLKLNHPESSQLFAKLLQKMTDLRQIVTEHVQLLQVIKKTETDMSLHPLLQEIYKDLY
Outline: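 GeneBLAzer PPARg UAS-bla HEK293H cells carrying a stably integrated beta-lactamase reporter were pre-incubated 5 h at 37C, then exposed to compounds in DMSO for 17 h at 37C; LiveBLAzer B/G FRET substrate was added for 1 h at room temperature and fluorescence read.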

[13] = qHTS assay to identify small molecule phospholipidosis (PLD) inducers (AID 1259344; active means well fitted curve in the direction sought with a large enough effect; an effect the other way counts as inactive or inconclusive)
Outline: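 Quantitative HTS in HepG2: compound plus LipidTOX Red dye for 24 h, paraformaldehyde fixation with Hoechst 33342, widefield high-content imaging; amiodarone as positive and DMSO as negative control.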

[14] = molecular target: Nuclear receptor subfamily 1 group I member 2 (Homo sapiens) (UniProt O75469); assay: Human pregnane X receptor (PXR) activation by small molecules, qHTS assay (AID 1346985); further: nearly all actives have a fitted effect of over 40% in size
Outline: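 DPX-2 cells (HepG2 co-transfected with a PXR response element and a CYP3A4-promoter luciferase construct) were seeded at 2,000 per well, rested 5 hr at 37C, then exposed to DMSO-dissolved compounds for 24 hr. Activation was read as luciferase luminescence.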

[15] = qHTS assay to identify small molecule antagonists of the estrogen receptor alpha (ER-alpha) signaling pathway using the BG1 cell line (AID 743080; calls by dose curve;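 further: BG1 cells stimulated with 17beta-estradiol alongside compound; nearly all actives have a fitted effect of over 25% in size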)
Outline: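 BG1-Luc-4E2 cells (endogenous full-length ER-alpha, stable 4×ERE-luciferase) were starved 5 days in phenol-red-free medium with 10% charcoal-stripped FBS, plated 24 h, then given compound plus 17beta-estradiol for 21.5 h at 37 C; ONE-Glo luminescence read after 30 min.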

[16] = molecular target: Nuclear receptor subfamily 1 group I member 2 (Homo sapiens) (UniProt O75469); assay: CYP3A4 induction through human pregnane X receptor (PXR) by small molecules, qHTS assay (AID 1346984); further: nearly all actives have a fitted effect of over 40% in size
Outline: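 DPX-2 cells (HepG2 co-transfected with PXR and CYP3A4 promoter-luciferase) treated with compounds 24 h at 37C; luciferin-IPA CYP3A4 substrate 3uM final added for 3 h, then One-Glo; luminescence read. qHTS format.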

In the case of `CC(=O)O[C@H]1C[C@@]2(C)[C@@H](C[C@@H](O)[C@H]3[C@@]4(C)CC[C@@H](O)[C@@H](C)[C@@H]4CC[C@@]32C)/C1=C(\CCC=C(C)C)C(=O)O`, the Potency [1] is reported as “inactive”, the Potency [2] is reported as “inactive” and the Potency [3] is reported as “inactive”. The Potency [4] was “inactive”, the Potency [5] was “inactive” and the Potency [6] was “inactive”. For the same molecule, the Potency [7] was “inactive”, the Potency [8] was “inactive” and the Potency (Aromatase (Homo sapiens)) was “inactive”. For the same molecule, the Potency [9] was “inactive”, the Potency [10] was “inactive” and the Potency [11] was “inactive”. For the same molecule, the Potency [12] was “inactive”, the Potency [13] was “inactive” and the Potency [14] was “inactive”.
With `CCOc1ccc(C[C@H]2NC(=O)CCSSC[C@@H](C(=O)N3CCC[C@H]3C(=O)N[C@@H](CCCN)C(=O)NCC(N)=O)NC(=O)[C@H](CC(N)=O)NC(=O)[C@H]([C@@H](C)O)NC(=O)[C@H]([C@@H](C)CC)NC2=O)cc1` ([Mpa][dY](Et)ITNCP[Orn]G-NH2; disulfide 1-6) the Potency [1] was “inactive”, the Potency [2] was “inactive” and the Potency [3] was “inactive”. The Potency [4] was “inactive”, the Potency [5] was “inactive” and the Potency [6] was “inactive”. The Potency [7] was “inactive”, the Potency [15] was “inactive” and the Potency [8] was “inactive”. For the same molecule, the Potency (Aromatase (Homo sapiens)) was “inactive”, the Potency [9] was “inactive” and the Potency [10] was “inactive”. The Potency [12] was “inactive” and the Potency [13] was “inactive”.
For `CCCC(CCC)C(N)=O`, the Potency [1] was “inactive”, the Potency [2] was “inactive” and the Potency [3] was “inactive”. For the same molecule, the Potency [4] was “inactive”, the Potency [5] was “inactive” and the Potency [6] was “inactive”. For the same molecule, the Potency [7] was “inactive”, the Potency [15] was “inactive” and the Potency (Aromatase (Homo sapiens)) was “inactive”. The Potency [9] was “inactive”, the Potency [10] was “inactive” and the Potency [11] was “inactive”. The Potency [12] was “inactive” and the PLD induction [13] was 0.287% [at 7.66 µM].
In the case of `CC(NNC(=O)c1ccccc1)c1ccccc1` (centres undefined), the Potency [5] is reported as “inactive”, the Potency [8] is reported as “inactive” and the Potency (Aromatase (Homo sapiens)) is reported as “inactive”. For the same molecule, the Potency [9] was “inactive”, the Potency [10] was 11.9 µM (active) and the Potency [11] was “inactive”. For the same molecule, the Potency [12] was “inactive”, the Potency [13] was “inactive” and the Potency [16] was “inactive”.
For `CC[C@H](CC[C@@H](C)[C@H]1CC[C@H]2[C@@H]3CC=C4C[C@@H](O)CC[C@]4(C)[C@H]3CC[C@]12C)C(C)C`, the Potency [1] was “inactive”, the Potency [2] was “inactive” and the Potency [3] was “inactive”. For the same molecule, the Potency [4] was “inactive”, the Potency [5] was “inactive” and the Potency [6] was “inactive”. The Potency [7] was “inactive”, the Potency [15] was “inactive” and the Potency [8] was “inactive”. For the same molecule, the Potency (Aromatase (Homo sapiens)) was “inactive”, the Potency [9] was “inactive” and the Potency [10] was “inactive”. The Potency [11] was “inactive”, the Potency [12] was “inactive” and the Potency [13] was “inactive”.
For `Nc1ncnc(Nc2ccc(Cl)cc2)n1`, the Potency [1] was “inactive”, the Potency [2] was “inactive” and the Potency [3] was “inactive”. For the same molecule, the Potency [4] was “inactive”, the Potency [5] was “inactive” and the Potency [6] was “inactive”. The Potency [7] was 23.7 µM (active), the Potency (Aromatase (Homo sapiens)) was “inactive” and the Potency [9] was “inactive”. The Potency [10] was 11.9 µM (active), the Potency [12] was “inactive” and the Potency [13] was “inactive”.
With `CCC(=O)OCC(=O)[C@@]1(OC(=O)CC)[C@@H](C)C[C@H]2[C@@H]3CCC4=CC(=O)C=C[C@]4(C)[C@@]3(Cl)[C@@H](O)C[C@@]21C` the Potency [1] was “inactive”, the Potency [3] was “inactive” and the Potency [5] was “inactive”. The Potency [7] was “inactive”, the Potency [8] was “inactive” and the Potency (Aromatase (Homo sapiens)) was 2.66 µM (active). For the same molecule, the Potency [9] was “inactive”, the Potency [10] was 10.6 µM (active) and the Potency [11] was “inactive”. The Potency [13] was “inactive”.
